# Test results taken from PubChem BioAssay (NCATS).
# Inconclusive results are not listed. A number with no mark means an inactive call. The source made the active and inactive calls. The call rests on the fitted dose curve; in most records, active means well fitted inhibition curve with a large enough effect in the repeat runs; inconclusive means weak or mixed curves; inactive means no such curve, though single readings can be large or run the other way.
# Target: Cytochrome P450 2C9 (Homo sapiens) (UniProt P11712)
# Test: Cytochrome P450 family 2 subfamily C member 9 (CYP2C9) small molecule antagonists: luciferase biochemical (cell-free) qHTS assay (AID 1645842); further: nearly all actives have a fitted effect of over 55% in size
# Settings: P450-Glo CYP2C9 enzyme assay, luciferin luminescence; series mostly up to 57.4 µM; activity change, negative = inhibition: at the top concentration
# Description: National Center for Advancing Translational Sciences [NCATS] Assay Overview: Cytochrome P450 (CYP) enzymes are membrane-bound hemeproteins that play a key role in metabolism of drugs and xenobiotics. Assaying the effect of chemicals on CYP isozymes is useful to minimize the adverse drug reactions and toxicities in drug development process. Chemical compounds were tested for their effect on CYP enzyme activities by using P450-Glo (TM) screening systems (Promega Corporation, Madison, WI). These systems provide a luminescent method containing proluciferin substrates and are converted to luciferin products by CYP isozymes. The luciferin products formed are detected with a luciferin detection reagent, and the amount of light produced is proportional to CYP activity. P450-Glo (TM) CYP2C9 screening system (Catalog. No. V9790) was used to detect the compounds that interfere in CYP2C9 activity.
# Assay Protocol Summary: Two ul of enzyme-substrate mix supplemented with 0.4% Bovine Serum Albumin was dispensed into medium binding white/solid 1536-well plates (Greiner Bio-One North America Inc., Monroe, NC) using a Flying Reagent Dispenser (FRD, Aurora Discovery, San Diego, CA). […] The assay plates were incubated at room temperature for 10 min. Then 2 ul of NADPH regeneration solution was added to each well of the assay plates using an FRD and incubated at 37C for 1 h. The reaction was stopped by adding 4 ul of detection reagent using an FRD and after 20 min incubation at room temperature, the luminescence signal was measured using a ViewLux plate reader (Perkin Elmer, Shelton, CT). Data were expressed as relative luminescence units.
# On the % scale 0 is the no-effect control and ±100 the full control effect; potency means the concentration at half of the fitted maximal effect.
# Chain of Cytochrome P450 2C9 (Homo sapiens) (P11712 whole entry, looked up): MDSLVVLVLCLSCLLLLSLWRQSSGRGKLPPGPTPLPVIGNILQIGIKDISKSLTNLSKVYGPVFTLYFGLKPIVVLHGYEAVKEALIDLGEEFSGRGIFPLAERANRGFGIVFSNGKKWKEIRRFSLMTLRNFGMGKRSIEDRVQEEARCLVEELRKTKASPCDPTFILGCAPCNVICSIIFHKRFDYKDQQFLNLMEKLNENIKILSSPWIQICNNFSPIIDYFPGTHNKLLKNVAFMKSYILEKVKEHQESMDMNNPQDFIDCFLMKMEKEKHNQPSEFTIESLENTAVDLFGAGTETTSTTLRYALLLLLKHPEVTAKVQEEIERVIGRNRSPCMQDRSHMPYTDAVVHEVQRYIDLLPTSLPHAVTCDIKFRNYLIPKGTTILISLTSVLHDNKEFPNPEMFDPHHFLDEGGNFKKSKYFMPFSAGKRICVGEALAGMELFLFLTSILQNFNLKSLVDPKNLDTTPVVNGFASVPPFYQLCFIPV
SMILES,"activity change, negative = inhibition",Potency
CN(C)CCc1c[nH]c2ccc(CN3CCN(C)S3(=O)=O)cc12,0.193%,
CN1CCC[C@@H]1Cc1c[nH]c2ccc(Nc3ncccc3[N+](=O)[O-])cc12,,19 µM (active)
CCCCCCn1c(=O)c(C(=O)Nc2ccc(C(=O)OCCC)cc2)c(O)c2ccccc21,7.72%,
OCCCCC#Cc1cncc(OC[C@@H]2CCN2)c1,0.949%,
CCc1c(C(=O)C(N)=O)c2c(OCC(=O)OC)cccc2n1Cc1ccccc1,,13.5 µM (active)
Clc1ccc(OCC2=NCCN2)cc1Cl,0.557%,
CCCCCOc1cc2c(cc1-c1cc(/C=C/C(=O)O)ccc1O)C(C)(C)CCC2(C)C,,12 µM (active)
Cc1cc(C(=O)CN2CCCC2)c(C)n1-c1ccc(F)cc1,6.63%,
CC(C)(C)c1cc(C(C)(C)C)c2c(c1)C(O)(C(F)(F)F)C(=O)O2 (centres undefined),,21.3 µM (active)
COc1ccccc1CN[C@H]1C2CCN(CC2)[C@H]1C(c1ccccc1)c1ccccc1,-0.148%,
Cn1ncnc1COc1nn2c(-c3c(F)cccc3F)nnc2cc1C1CCC1,,6.74 µM (active)
C[C@H](NC(=O)Cc1cc(F)cc(F)c1)C(=O)N[C@@H]1N=C(c2ccccc2)c2ccccc2N(C)C1=O,1.74%,
CC1CCC(C(C)C)C(OC(=O)c2ccccc2N)C1 (centres undefined),,2.68 µM (active)
C[C@@](O)(COc1ccc(C#N)cc1)C(=O)Nc1ccc(C#N)c(C(F)(F)F)c1,,1.51 µM (active)
CCCCNCC(O)c1ccc(O)cc1 (centres undefined),-17.3%,
CCCC(C)C1(CC)C(=O)NC(=O)NC1=O (centres undefined),-10.6%,
Cc1cccc(NC(=O)N[C@@H]2N=C(c3ccccc3)c3ccccc3N(C)C2=O)c1,,12 µM (active)
O=C(NC(=O)c1c(F)cccc1F)Nc1ccc(Cl)c(Oc2ncc(C(F)(F)F)cc2Cl)c1,,1.9 µM (active)
CC(N)Cc1c[nH]c2ccccc12 (centres undefined),-6.63%,
COCC(C)N(C(=O)CCl)c1c(C)csc1C (centres undefined),,13.5 µM (active)

SMILES,"activity change, negative = inhibition",Potency
Cc1cn(C[C@H](N)C(=O)O)c(=O)n(Cc2cc(-c3ccccc3)sc2C(=O)O)c1=O,0.203%,
O=[N+]([O-])C(Br)(CO)CO,,6.74 µM (active)
CC(C)(C)c1cc(O)ccc1O,,12 µM (active)
CC(Cc1ccccc1)NC=O (centres undefined),7.89%,
O=C1C2CC=CCC2C(=O)N1SC(Cl)(Cl)Cl (centres undefined),,6.74 µM (active)
C[CH2][Hg][S]c1ccccc1C(=O)O,,3.47 µM (active)
COc1cc(CCNCc2ccccc2O)c(OC)cc1C#N,,9.52 µM (active)
ClC1C(Cl)C(Cl)C(Cl)C(Cl)C1Cl (centres undefined),-21.4%,
OC1(c2ccc(Cl)cc2)c2ccccc2C2=NCCN21 (centres undefined),,15.1 µM (active)
CCc1[nH]c2ccc(OC)cc2c1CCN(C)C,-0.504%,
Cc1c(Cl)cccc1S(=O)(=O)Nc1nc(CC(=O)N2CCN(C)CC2)cs1,,21.3 µM (active)
COC(=O)N1CCN(C(=O)Cc2ccc(Cl)c(Cl)c2)[C@@H](CN2CCCC2)C1,-12.5%,
COc1ccc(OC)c(C(O)C(C)N)c1 (centres undefined),-3.59%,
NCC(O)c1cccc(O)c1 (centres undefined),-2.52%,
C#CC(C)(O)CC (centres undefined),3.08%,
CC(C)[C@@H](CN1CC[C@@](C)(c2cccc(O)c2)[C@@H](C)C1)NC(=O)[C@H]1Cc2ccc(O)cc2CN1,-19.9%,
CCOc1ccccc1-n1c(C(C)N2CCN(C(=O)COc3ccc(Cl)cc3)CC2)nc2ccccc2c1=O (centres undefined),,13.5 µM (active)
COc1cc(C)[nH]c(=O)c1CNC(=O)c1c(C)n([C@H](C)C2CCOCC2)c2ccccc12,,13.5 µM (active)
CCNCC(O)c1cccc(O)c1 (centres undefined),3.9%,
